A selection: hits, their analogues and other compounds. The true share with any hit is near 19%.
HT1080NT lethal: kills 2HG-producing HT-1080-NT fibrosarcoma cells. Potency, µM (titrated, usually from 46.1 µM), for inactives: at the highest dose activity, negative = less viability, usual class: cytotoxic. AID 686970. HT-1080-NT fibrosarcoma viability, CellTiter-Glo ATP luminescence, 48 h. actives 1.6% (n = 360,000);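 note: NT is the 2HG producing partner of a matched IDH1 knockdown line; 0% = DMSO-treated cells and -100% = media-only wells without cells; nearly all actives have a fitted effect of over 55% in size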
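A 48-hour cytotoxicity screen used HT-1080-NT cells plated 2 hours before compound delivery. ATP-based CellTiter-Glo luminescence measured viability, normalized to DMSO and no-cell controls.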
KB-V1 cytotox: kills drug-selected multidrug resistant KB-V1 cells | actives 3.4% (n = 400,000) | KB-V1 MDR cells viability, CellTiter-Glo, 72 h | Potency, µM (top dose mostly 46.1 µM), most hits filed as cytotoxic; note: nearly all actives have a fitted effect of over 60% in size
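KB-V1 cells (P-gp-expressing MDR subline of KB-3-1) in phenol-red-free DMEM with 10% FBS were exposed to library compounds over a concentration series for 72 h at 37 degrees C. Viability read by CellTiter-Glo luminescence; concentration-effect curves fitted after normalization.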
DT40 TDP1 CPT: growth inhibition of DT40 Tdp1-/-;hTDP1 cells with camptothecin (screen for TDP1 inhibitors) | chicken DT40 Tdp1-/-;hTDP1 cells + 20 nM CPT, ATP luminescence, 48 h | Potency, µM (highest dose often 46.2 µM), for the others: top-dose activity change, negative = growth inhibition, usual class: inhibitors | actives 12% (n = 420,000); note: nearly all actives have a fitted effect of over 55% in size
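Chicken DT40 Tdp1-/- cells stably complemented with human TDP1 were seeded at 400 cells/well in medium containing 20 nM camptothecin, exposed to pin-transferred compounds, and grown at 37 °C for at least 48 hr. Viability was read as ATP luminescence.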
HT1080 IDH1KD tx: HT-1080 IDH1 knockdown cell toxicity (counter line). Potency, µM (series often up to 46.1 µM), inactives show at the top dose activity, negative = toxicity, usual class: cytotoxic. AID 686971. actives 2% (n = 360,000). HT-1080 IDH1 knockdown viability, ATP luminescence, 48 h;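 note: 0% = DMSO wells and -100% = cell-free medium wells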
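% activity derives from luminescence (CellTiter-Glo), normalised to DMSO and no-cell wells. HT-1080-IDH1KD cells, 750/well, had 48 h compound exposure at 37 °C.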
DT40 TDP1 no CPT: qHTS for Inhibitors of human tyrosyl-DNA phosphodiesterase 1 (TDP1): qHTS in cells in absence of CPT | DT40 Tdp1-/- hTDP1 cells, no CPT, ATP luminescence, 48 h | actives 15% (n = 420,000) | Potency, µM (titrated, usually from 46.2 µM), for the others: at the highest dose activity change, negative = growth inhibition, usual class: inhibitors; note: nearly all actives have a fitted effect of over 55% in size
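Seeded 400 DT40-hTDP1 cells/well (vehicle DMSO, no 20 nM CPT); pinned compounds; ≥48 hr at 37 °C; CellTiter-Glo luminescence as viability measure.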
KB-3-1 cytotox: KB-3-1 parental cell cytotoxicity. KB-3-1 viability, CellTiter-Glo ATP luminescence, 72 h. Potency, µM (doses to about 46.1 µM), hits mostly cytotoxic. actives 1.4% (n = 400,000). AID 1347075; note: nearly all actives have a fitted effect of over 60% in size
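Multi-concentration cytotoxicity screen in KB-3-1 cells grown in DMEM lacking phenol red with 10% FBS. After 72 h at 37 °C with compound, ATP-dependent luminescence was recorded.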
Active calls of the source: *; i = inactive; u = inconclusive; x = not tested or not shown; ! = not active in a repeat; [ ] = dose if it differs, or a comment. Calls come from the whole dose curve; as a rule, active = well fitted curve in the direction sought with a large enough effect; inconclusive = small, poorly fitted or top-dose-only effect, or another doubt; inactive = no such curve, though single readings can be large; an effect the other way counts as inactive or inconclusive. Unless noted, % is set by controls: 0 for no effect and ±100 for the full control effect; potency is the fitted concentration of half-maximal effect.

SMILES | HT1080NT lethal | KB-V1 cytotox | DT40 TDP1 CPT | HT1080 IDH1KD tx | DT40 TDP1 no CPT | KB-3-1 cytotox
Cc1cccc(OCC(=O)OCc2cc(=O)n3nc(C4CC4)sc3n2)c1 | x | u | -22% | x | -1% | i
CCCC(=O)C1=C(O)C(C(=O)OC)C(C)(C)CC1=Nc1ccc(N)cc1 (stereo not drawn) | 3% | i | -19% | 9% | -10% | i
CCCCNC(=O)/C(C#N)=C/c1ccc(C(=O)OC)cc1 | -15% | i | u | 19% | u | i
COc1ccc(Nc2c3c(nc4ccccc24)CCC3)c(OC)c1 | 18µM* | 4.1µM* | 15µM* | 16µM* | 16µM* | 21µM*
CC1CNCCN1S(=O)(=O)c1cccc2cnccc12 (stereo not drawn) | u | u | u | u | 15µM*! | i
Cc1ccc(N2C(=O)C3CCC(C)(C2=O)C3(C)C)cc1 (stereo not drawn) | 10% | u | 3% | 10% | -5% | i
CC(=O)c1cccc(NS(=O)(=O)c2ccc(-c3cnc(C4CC4)o3)cc2)c1 | 21µM* | u | 4.1µM* | u | 2.6µM* | u
Cc1cc(C)nc(N2CCC(C(=O)NCCc3ccc(F)cc3)CC2)n1 | 1% | 13µM* | 16µM* | 0% | 9.2µM* | i
O=[N+]([O-])c1ccccc1Nc1nc(-c2cccnc2)cs1 | 4% | u | u | -11% | u | i
O=C(c1cccc(NS(=O)(=O)c2ccc(Br)cc2)c1)N1CCN(c2ccccc2O)CC1 | -13% | i | -4% | -13% | -20% | i
CC(C)CC(NC(=O)C1CCC(C)CC1)C(=O)NCc1cccnc1 (stereo not drawn) | 4% | 18µM* | 3% | 0% | -21% | i
O=C(NC1CCCc2ccccc21)C1CCN(S(=O)(=O)c2ccccc2F)CC1 (stereo not drawn) | 1% | 7.3µM* | -25% | -3% | u | i
COC(=O)Cn1c(=NC(=O)c2ccc(S(=O)(=O)N3CCOCC3)cc2)sc2cc(S(N)(=O)=O)ccc21 | 0% | u | -6% | -9% | -3% | i
COc1cccc(/C=N/NC(=O)C[n+]2ccccc2)c1O | 1% | i | -3% | -1% | -10% | i
COc1ccccc1Cc1c(-c2ccc(Cl)cc2)nc2c(C)cc(Br)cn12 | u | u | 6.5µM* | u | 7.3µM* | 16µM*
Cc1c(Cl)cccc1NC(=O)CCS(=O)(=O)c1ccc2c(c1)CC(=O)N2C | x | i | -18% | x | -20% | i
Cc1ccc2[nH]c3nc(NN)nnc3c2c1 | -11% | i | 23µM* | -3% | u | i
N#Cc1c(N2CCCC2)nc(N)c2c(N)nc(N3CCCC3)cc12 | -20% | 0.73µM* | u | -26% | 18µM* | u
Cc1ccc(CNc2nc(-c3ccco3)nn2S(C)(=O)=O)cc1 | x | x | 6% | x | -6% | x
Cc1ccc(C(=O)NCCc2csc(-c3cccnc3)n2)cc1 | -4% | i | u | 13% | u | i
Cc1nnc(NC(=O)CSc2nccn2Cc2ccc(Cl)cc2)s1 | x | i | u | x | u | i
CC[C@@H]1CCC[C@@H](O)[C@@H](C)C(=O)O[C@H](C)[C@@H](C)C/C=C(C)/C(OC)=C\C(=O)N(C)C([C@@H](C)CC)C(=O)N(C)[C@@H](C(C)C)C(=O)N(C)[C@@H](COC)C(=O)N2CCC[C@H]2C(=O)N(C)[C@@H](C(C)C)C(=O)N2CCC[C@H]2C(=O)O1 (stereo partly drawn) | u | 1.8µM* | 0.15µM* | u | 0.21µM* | u
Cc1cc2oc(C(=O)Nc3ccc(S(=O)(=O)N(C)c4ccccc4)cc3)cc(=O)c2cc1C | x | u | -14% | x | -3% | i
CCOc1ccc(N(C(C)C(=O)N2CCCC2)S(C)(=O)=O)cc1 (stereo not drawn) | 1% | i | u | 3% | 15µM* | i
O=C(CCCc1nc2ccccc2s1)N1CCN(S(=O)(=O)c2cccs2)CC1 | 0% | 23µM* | u | -3% | -28% | i
SMILES | HT1080NT lethal | KB-V1 cytotox | DT40 TDP1 CPT | HT1080 IDH1KD tx | DT40 TDP1 no CPT | KB-3-1 cytotox
O=C(Nc1ncc(Cc2cccc([N+](=O)[O-])c2)s1)c1ccco1 | u | i | -13% | 4.6µM* | u | 5.8µM*
CC(C)c1nnc(NC(=O)CCC(=O)NC2CCCc3ccccc32)s1 (stereo not drawn) | 4% | u | u | -3% | 15µM* | i
NC(=O)c1cccn1Cc1cccc(Cl)c1 | -6% | i | 21µM* | -26% | u | i
CN(Cc1ccccc1)C(=O)c1ccc(NC(=O)Cc2ccc(NC(=O)C3CCN(C(=O)C4CCCCC4)CC3)cc2)cc1 | -13% | i | 23µM* | u | 16µM* | i
Cc1ccc(Cl)cc1N1CCN(C(=O)c2ccccc2SCC(=O)N2CCCC2)CC1 | 4%[9.24 µM] | i | 21µM* | -15% | 8.2µM* | i
CCOc1cccc(C(=O)Nc2ccc(NC(=O)c3ccccc3)c(C)c2)c1 | u | i | u | u | u | i
Cc1ccc(-c2nc(C(=O)N3CCN(c4ccccc4)CC3)c3n2CCCCC3)cc1 | x | i | x | x | x | i
CCCCn1c(=O)c2oc3ccccc3c2n(Cc2cccc(C)c2)c1=O | x | x | -14% | x | u | x
CCCCn1c(N)c(N(C)C(=O)c2ccc(OCC3CCCO3)cc2)c(=O)[nH]c1=O (stereo not drawn) | 11% | i | 1% | -6% | -4% | i
COc1ccc(N2CC(C(=O)NC3CCSC3=O)CC2=O)cc1 (stereo not drawn) | 4% | i | -7% | 5% | 0% | i
O=S(=O)(Nc1cc(Sc2cccc3cccnc23)c(O)c2ccccc12)c1ccc(F)cc1 | 23µM* | u | 0.58µM* | 21µM* | 0.92µM* | 3.3µM*
Cc1nc2ccccn2c1-c1csc(Nc2cccc(O)c2)n1 | 1.6µM* | 10µM* | 0.73µM* | 1.5µM* | 1.6µM* | u
COCCn1c(-c2ccc(OC(F)(F)C(F)C(F)(F)F)cc2)nc2c1c(=O)[nH]c(=O)n2CC(C)C (stereo not drawn) | 0% | u | 21µM* | -2% | u | u
N#Cc1ccc(C(=O)OCC(=O)Nc2cccnc2Cl)cc1 | 13% | i | -20% | 19% | -11% | i

Screening data: PubChem BioAssay, National Center for Advancing Translational Sciences (NCATS)
